KinaseGlo FLuc: counter-screen: inhibitors of Kinase-Glo firefly luciferase; Potency, µM (titrated, usually from 38.3 µM), hits mostly inhibitors; Kinase-Glo luciferase, ATP luminescence, 8 min; 200,000 compounds, 0.28% hits; AID 1379; active = well fitted inhibition curve with a large enough effect; inconclusive = small, poorly fitted or top-dose-only effect; also: nearly all actives have a fitted effect of over 60% in size
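Compounds were added to a substrate mix at pH 7.2 (50 mM imidazole, 10 uM ATP, within the enzyme's linear range), followed by Kinase-Glo detection reagent; luminescence was measured after 8 minutes at ambient temperature.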
KCNH2 3.1 block: KCNH2 3.1 (human) potassium channel inhibition; U2OS KCNH2 3.1, thallium flux FluxOr; active compounds read low; activity change, % (tested at about 1.8 µM); 340,000 compounds, 0.95% hits; AID 720553;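 active = maximum activity change below -70%; inconclusive = maximum activity change from -70% to -50%; inactive = maximum activity change above -50%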;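 also: thallium influx rate constant from kinetic fluorescence after stimulation buffer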
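Kinetic fluorescence (2 min after stimulation buffer) measures Tl+ influx through KCNH2 3.1 expressed by viral transduction in U2OS cells; the rate constant is normalized against DMSO controls serving as positive and negative references.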
KCNH2 WT inh: inhibitors of human wildtype KCNH2 potassium channel. AID 720551. 340,000 compounds, 0.37% hits. activity change, % at 1.84 µM. U2OS, BacMam KCNH2, thallium flux FluxOr; active compounds read low;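 active = maximum activity change below -70%; inconclusive = maximum activity change between -70% and -50%; inactive = maximum activity change above -50%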
Target sequence (Q12809 whole entry, looked up): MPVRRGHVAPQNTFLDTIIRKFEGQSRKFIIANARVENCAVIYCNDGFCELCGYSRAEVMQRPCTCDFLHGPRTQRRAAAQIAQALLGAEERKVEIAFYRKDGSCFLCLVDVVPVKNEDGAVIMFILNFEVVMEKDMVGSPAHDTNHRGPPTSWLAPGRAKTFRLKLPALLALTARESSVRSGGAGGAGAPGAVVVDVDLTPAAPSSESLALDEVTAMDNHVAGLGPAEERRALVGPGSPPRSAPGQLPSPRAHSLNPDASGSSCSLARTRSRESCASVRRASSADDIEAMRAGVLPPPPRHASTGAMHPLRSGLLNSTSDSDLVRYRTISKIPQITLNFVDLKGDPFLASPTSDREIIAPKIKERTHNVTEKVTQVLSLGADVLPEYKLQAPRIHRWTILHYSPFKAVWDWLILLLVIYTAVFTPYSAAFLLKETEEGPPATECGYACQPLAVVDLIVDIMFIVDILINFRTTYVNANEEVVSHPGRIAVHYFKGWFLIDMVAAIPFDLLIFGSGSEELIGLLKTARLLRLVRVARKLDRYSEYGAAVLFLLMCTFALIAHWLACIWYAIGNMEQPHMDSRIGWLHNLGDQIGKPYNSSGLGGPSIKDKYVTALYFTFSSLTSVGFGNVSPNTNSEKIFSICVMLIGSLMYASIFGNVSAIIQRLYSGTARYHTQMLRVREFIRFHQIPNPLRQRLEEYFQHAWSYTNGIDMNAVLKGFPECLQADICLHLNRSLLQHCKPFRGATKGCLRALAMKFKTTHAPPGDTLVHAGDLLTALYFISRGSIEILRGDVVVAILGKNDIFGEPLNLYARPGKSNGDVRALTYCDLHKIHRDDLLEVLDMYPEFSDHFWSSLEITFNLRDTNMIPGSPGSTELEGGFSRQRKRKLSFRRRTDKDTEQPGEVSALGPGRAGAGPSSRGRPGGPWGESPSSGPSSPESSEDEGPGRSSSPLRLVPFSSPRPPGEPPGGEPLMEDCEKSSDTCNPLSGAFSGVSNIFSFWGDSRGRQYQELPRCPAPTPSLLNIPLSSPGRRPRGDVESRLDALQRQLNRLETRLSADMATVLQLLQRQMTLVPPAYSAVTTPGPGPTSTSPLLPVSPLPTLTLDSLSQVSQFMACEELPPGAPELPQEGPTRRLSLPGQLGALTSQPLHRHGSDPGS
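U2OS cells were transduced with wild-type KCNH2 virus (2.03 x 10^8 / mL) for 4 h at room temperature, then cultured overnight at 37 C. Thallium flux was read with FluxOr dye. Rate constants were normalized to DMSO controls.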
A number is an active result; - = inactive; ? = inconclusive; . = not tested or not shown; [ ] = remark or other dose. Only some compounds are listed: those with a hit (about 1.2% of all), similar ones and a draw of the others.

SMILES	KinaseGlo FLuc	KCNH2 3.1 block	KCNH2 WT inh
COc1ccccc1N1C(=O)C2C(C(=O)c3ccccc3)=NN(c3ccccc3OC)C2C1=O (configuration not stated)	.	-	-
O=[N+]([O-])c1ccc(CN2CCN(c3ccc([N+](=O)[O-])cc3)CC2)cc1	.	-	-73.3
O=C(CN1CCN(C(c2ccccc2)c2ccccc2)CC1)N1CCOCC1	-	-	-
COC(=O)N1C2CC3(C)CC(=O)CC1(C)C3c1ccccc12 (configuration not stated)	-[7.66 µM]	.	.
CCCSc1nc2c(cnn2-c2ccc(C)c(C)c2)c(=O)[nH]1	-	-123	-
Cc1cccc([C@@H]2[C@@H]3C(=O)N(Cc4ccccc4)C(=O)[C@@H]3[C@]3(C)C(=O)N(c4cccc(Cl)c4)C(=O)N23)c1	.	-73.8	-
O=C(Nc1ccc(Cl)c(Cl)c1)Nc1ccccc1C(=O)O	-	.	-
Cc1cc(/C=C2\NC(=S)N(C)C2=O)ccc1N1CCCC1	-	.	-80.2
CCOc1ccc(CNC(=O)Cn2ccc3cc(S(=O)(=O)N4CCCCCC4)ccc32)cc1	.	-	-
Fc1cccc(Cl)c1C1Nc2cccc3cccc(c23)N1	.	-	-
COc1ccc(C2(C)C(C#N)C(=O)NC(=O)C2C#N)cc1 (configuration not stated)	.	-	-
COc1ccccc1NC(=O)CCNC(=O)C1CCN(S(=O)(=O)c2ccccc2)CC1	.	-	-
O=C(NCC(=O)N1CCN(c2ccccc2F)CC1)c1ccco1	.	-	-
COc1ccccc1NC(=O)CN1CCN(Cc2ccccc2)CC1	-	-	-
C[C@H]1CN([C@@H](C)CO)S(=O)(=O)c2ccc(Br)cc2O[C@@H]1CN(C)C(=O)Cc1cccnc1	.	-	-
CCc1ccc2nc(N(CCN(C)C)C(=O)/C=C/c3cccs3)sc2c1	.	-127	-
O=C(NCCC(=O)N1CCN(c2cccc(Cl)c2)CC1)c1ccc(Br)cc1	.	-75	-
COc1cccc(CNC(=O)c2ccc(NS(=O)(=O)c3ccc4[nH]c(=O)[nH]c4c3)cc2)c1	.	-	-
O=C(CN1CCCCC1)Nc1ccc(S(=O)(=O)N2CCCCCC2)cc1	-	-83	-
CC(C)(C)Cc1nnc(NC(=O)CSc2ccccc2)s1	.	-	-
Cc1nn2cc(-c3ccc(-c4ccccc4)cc3)nc2s1	-	-	-
O=C(Nc1ccccc1Cl)NN1CCCCCC1	.	-	-
Nc1cc(N)nc(SCC(=O)N2CCN(S(=O)(=O)c3ccccc3)CC2)n1	.	-	-90
CC(C)(C)NC(=O)CN(CC1CCCO1)C(=O)CNS(=O)(=O)c1ccc(F)cc1 (configuration not stated)	.	-	-
COCCn1c(C)cc(C(=O)CSc2n[nH]c(N)n2)c1C	-	-	-
SMILES	KinaseGlo FLuc	KCNH2 3.1 block	KCNH2 WT inh
Cc1ccc(-c2csc3ncnc(N4CCN(S(=O)(=O)c5cccs5)CC4)c23)cc1	.	-	-
COc1ccc(OC(C)C(=O)Nc2cccc(OC)c2)cc1 (configuration not stated)	-	-	-
O=C(CCNC(=O)c1ccc(Cl)cc1)NNC(=O)c1ccc(F)cc1	.	-	-
Cc1[nH]n(-c2ccc([N+](=O)[O-])cc2)c(=O)c1C=NCCc1ccc(S(N)(=O)=O)cc1	-	-	-
c1coc(CNc2c3c(nc4ncnn24)CCCC3)c1	-	-	-
Cc1nc2nc(C)c(NS(=O)(=O)c3cccs3)c(=O)n2[nH]1	.	-	-
O=[N+]([O-])c1ccc(/C=N/Nc2nc(-c3ccccc3)c3cc(Br)ccc3n2)o1	-	-101	-
Cc1ccc(S(=O)(=O)N2CCN(c3ccccc3)CC2)s1	.	-	-
COc1cccc([C@@H]2Oc3ccc(OC)cc3C[C@H]2OC(=O)NS(=O)(=O)c2ccc(F)cc2)c1	-	.	.
O=C(NCCN1CCN(c2ccccc2F)CC1)c1cccn2c(=O)c3ccccc3nc12	-	-79.4	-
CCOC(=O)c1nn(-c2ccc(Cl)cc2)c2nnc(Cc3ccc(C)cc3)c(=O)n12	-	-88	-
O=C1CCCC2=C1C(c1ccc(Cl)cc1)N1C(=O)CCSC1=N2 (configuration not stated)	-	-	-
COc1ccc(CNCCC(c2ccc(F)cc2)c2ccc(OC(C)C)cc2)cc1OC (configuration not stated)	.	?	-
O=C(NN=C1CCCC1)c1n[nH]c2c1CCCC2	12.6µM	-	-
COc1ccc(/C=C/CN2CCN(Cc3cccc(OC)c3)C(CCO)C2)cc1 (configuration not stated)	-	-	-
CC(=O)c1c(O)cc(C)n(-c2ccc(F)cc2)c1=O	-	-	-
CC1CCN(S(=O)(=O)c2nnc(NC(=O)COc3ccccc3)s2)CC1	.	-	-
C=CCc1ccc(OCC(O)CN2CCN(c3ccccc3OC)CC2)c(OC)c1 (configuration not stated)	.	-	-
COc1ccc(C(=O)C2CCCN(Cc3cc(C)c(O)c(C)c3)C2)c(OC)c1 (configuration not stated)	.	-	-
COCCn1c(=O)[nH]c2cc(C(=O)N3CCN(c4ccc(OC)cc4)CC3)ccc2c1=O	.	-	-
Cc1ncc(CN2CCN(Cc3ccccc3)C(CCO)C2)s1 (configuration not stated)	.	-	-
CCN1C(=O)[C@H]2[C@@H](c3ccc(C)cc3)N3C(=O)N(c4cccc(Br)c4)C(=O)[C@@]3(CC(C)C)[C@H]2C1=O	.	-	-
O=C(NN=C1CCCC1)c1n[nH]c2c1CCC2	?	-	-
COc1ccc(-c2nc(Cn3c(SCc4ccc(C)cc4)nc4ccncc43)c(C)o2)cc1OC	-	-122	-
CCOc1ccc(CN2CCN(C/C=C/c3ccc(OC)cc3)CC2CCO)cc1 (configuration not stated)	-	-88	-
SMILES	KinaseGlo FLuc	KCNH2 3.1 block	KCNH2 WT inh
COc1ccc(-c2cc3nc(C)cc(N)n3n2)cc1	7.94µM	-	-
CCOC(=O)C1CCCN(S(=O)(=O)NC[C@H]2O[C@@H](n3cnc4c(N)ncnc43)[C@H](O)[C@@H]2O)C1 (some centres not stated)	.	-	-
CC(OC(=O)c1cnc(Cl)c(Cl)c1)C(=O)NCc1ccccc1 (configuration not stated)	.	-	-
Cc1cc(C)cc(NC(=O)NNC(=O)c2cc3occc3[nH]2)c1	.	-	-
CCCC(=O)N1CC(=O)Nc2ccc(F)cc2C1c1ccccc1 (configuration not stated)	-	-87	-
C[C@H]1CN([C@@H](C)CO)C(=O)CCCn2nncc2CO[C@@H]1CN(C)C(=O)c1ccncc1	.	-	-
Cn1nnnc1SCCNCc1ccc(Cl)cc1	-	-95	-
OC(CNCCC(c1ccccc1)c1ccccc1)COc1ccccc1 (configuration not stated)	-	-97	-
O=C(C1CC1)N1c2ccccc2Sc2ccccc21	.	-82.8	-
CCOC(=O)c1oc2ccc(Cl)cc2c1NC(C)=O	-	-	-
CSc1nnc(CSCc2ccc(Cl)cc2Cl)n1-c1ccccc1	-	-83.6	-
CSc1ccccc1NC(=O)c1ccc(N2CCCC2=O)cc1	.	-	-
